Assay results taken from PubChem BioAssay AID651815 (National Center for Advancing Translational Sciences (NCATS), 2012).
Among all 2,100 compounds or so, about 1,100 (52%) were called active. Another 29% or so got no clear call; they are omitted. The call rests on the fitted dose curve; in most records, active means well fitted inhibition curve with a large enough effect; inconclusive means small, poorly fitted or top-dose-only effect; inactive means no such curve, though single readings can be large or run the other way. The set was probably picked from earlier hits. Some of the results follow.

biological target: DNA dC->dU-editing enzyme APOBEC-3F (Homo sapiens) (UniProt Q8IUX4); assay: qHTS for inhibitors of Vif-A3F interactions: Cherry picks counterscreen; settings: HeLa A3F-eYFP/Vif cells, eYFP fluorescence, 24 h; series mostly up to 46.1 µM; activity, negative = inhibitor: at the top concentration; further: nearly all actives have a fitted effect of over 65% in size
Sequence (Q8IUX4 whole entry, looked up): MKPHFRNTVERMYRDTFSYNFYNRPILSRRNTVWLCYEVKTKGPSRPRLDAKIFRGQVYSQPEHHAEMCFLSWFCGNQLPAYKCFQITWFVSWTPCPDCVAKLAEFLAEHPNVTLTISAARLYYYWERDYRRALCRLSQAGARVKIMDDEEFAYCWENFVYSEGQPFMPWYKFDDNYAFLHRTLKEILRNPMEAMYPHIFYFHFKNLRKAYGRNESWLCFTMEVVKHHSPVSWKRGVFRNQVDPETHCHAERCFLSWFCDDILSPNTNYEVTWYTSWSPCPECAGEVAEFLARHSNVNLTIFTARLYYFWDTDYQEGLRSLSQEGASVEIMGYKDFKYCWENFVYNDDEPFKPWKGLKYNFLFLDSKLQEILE
Summary of the method: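 Rescue of Vif-driven A3F-eYFP degradation read as cellular eYFP fluorescence after 24 h compound exposure (several concentrations) in stable HeLa cells; MG132 (2 mM stock) as positive control.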
On the % scale 0 is the no-effect control and ±100 the full control effect; potency means the concentration at half of the fitted maximal effect.

Compound | Potency | activity, negative = inhibitor
COc1cc(/C=C2\C(=N)N3N=CSC3=NC2=O)cc(Br)c1OC(=O)c1ccco1 | – | 28.5% (inactive)
COc1cc(/C=C(/C#N)c2nc3ccccc3[nH]2)ccc1OC(=O)c1ccco1 | – | 32.9% [at 36.9 µM] (inactive)
Cc1ccc2nc(C)c(C(=O)NN=C3CCCCCC3)n2c1 | – | -27.5% [at 36.9 µM] (inactive)
O=C(Nc1ccccc1OC(=O)c1ccccc1)c1ccccc1 | 15.8 µM (active) | –
O=C(c1[nH]c(C(F)(F)F)nc1-c1ccccc1)N1CCN(c2cccc(C(F)(F)F)n2)CC1 | 2.8 µM (active) | –
O=C(O)c1ccc(N/N=C/C(Br)=C/c2ccccc2)cc1 | – | -0.273% [at 36.9 µM] (inactive)
Cn1cc(/C=C2\SC(=O)N(c3ccccc3)C2=O)c2ccccc21 | 16.4 µM (active) | –
Oc1ccc(C2=NNC(=NCc3ccc4c(c3)OCO4)SC2)c(O)c1 | 4.98 µM (active) | –
CCOc1ccccc1C(=O)Nc1c(C(=O)Nc2ccc(F)cc2)oc2ccccc12 | 0.92 µM (active) | –
Cn1cc(/C=C2\SC(=S)N(NC(=O)c3cccc(Cl)c3)C2=O)c2ccccc21 | 16.4 µM (active) | –
CCN(CC)c1ccc2cc(-c3nc4ccccc4n3C)c(=O)oc2c1 | 7.31 µM (active) | –
CN(C)c1ccc(/C=C2\Cc3ccccc3C2=O)cc1 | 2.91 µM (active) | –
CN(C)c1ccc(/C=C/c2ccnc3c(Cl)cccc23)cc1 | 9.2 µM (active) | –
CCOc1ccc(C2CC(c3c(O)c4ccccc4oc3=O)=NN2c2ccccc2)cc1OC (configuration not stated) | 14.6 µM (active) | –
Cc1sc2nc(CSc3nnnn3-c3ccc(Cl)cc3)[nH]c(=O)c2c1C | – | -21.8% (inactive)
C=C(C)CNC(=S)NNC(=O)c1ccco1 | – | -0.583% [at 36.9 µM] (inactive)
Cc1ccsc1/C=N\NC(=O)c1n[nH]c2c1CCC2 | 3.96 µM (active) | –
O=C(NCc1ccco1)C1Cc2c(-c3cccc(F)c3)ccnc2O1 (configuration not stated) | 2.8 µM (active) | –
CC[n+]1ccccc1/C=C1\Sc2ccc(C)cc2N1C | 20.6 µM (active) | –
COc1ccccc1-c1noc(-c2ccc(NCc3ccco3)c([N+](=O)[O-])c2)n1 | 18.4 µM (active) | –
CC(C)C1C(=O)N(Cc2cn(CCC3OCCCO3)nn2)CCS(=O)(=O)N1Cc1ccc(-c2cccc(CO)c2)cc1 (configuration not stated) | – | -8.31% [at 36.9 µM] (inactive)
Cc1ccc(C=NNC(=O)c2cc(-c3cccnc3)nc3ccccc23)o1 | 8.86 µM (active) | –
O=C(NCCN1C(=O)S/C(=C\c2ccc(OC(F)F)cc2)C1=O)c1cnccn1 | 7.04 µM (active) | –
CN(C)CCCNc1cc(N2CCN(C3CCCCC3)CC2)c2noc3c2c1C(=O)c1ccccc1-3 | 2.59 µM (active) | –
CC(=O)Nc1ccc(-c2ccnc3c2CC(C(=O)NCc2cccc(Cl)c2)O3)cc1 (configuration not stated) | 3.53 µM (active) | –

Compound | Potency | activity, negative = inhibitor
O=C(Nc1nnc(-c2ccc3c(c2)CCCC3)o1)c1c(F)cccc1F | – | 10.7% (inactive)
O=C(c1ccccc1)c1c2c(cc3sc4ccccc4[n+]13)-c1cccc3cccc-2c13 | 17.7 µM (active) | –
COc1ccc2nc3ccccc3nc2c1NC(=O)c1ccc(Cl)cc1 | 23.1 µM (active) | –
CCc1ccc(C(=O)NC(=S)Nc2ccc(N3CCOCC3)cc2)cc1 | – | 3.84% (inactive)
CCOc1cc(/C=C2\CN(C)C/C(=C\c3ccc(O)c(OCC)c3)C2=O)ccc1O | 2.5 µM (active) | –
Cc1cc2nc3c(=O)n(C4CCCCC4)c(=O)[nH]c3nc2cc1N | 9.2 µM (active) | –
CN(C)c1ccc(/C=C/c2ccnc3ccccc23)c(N)c1 | 8.2 µM (active) | –
COc1ccc(C(=O)Nc2cc(C(C)=O)c(/C=C/N(C)C)oc2=O)cc1 | 12.5 µM (active) | –
Clc1ccccc1/C=N/NC1=Nc2cccc3cccc1c23 | 16.4 µM (active) | –
CCOC(=S)SCC(=O)N1CCc2cc(OC)ccc2C1C1C(=O)CCCC1=O (configuration not stated) | 15.8 µM (active) | –
CCN(CC)CCCNc1ccc2ncn3c4ccc(O)cc4c(=O)c1c23 | 20.6 µM (active) | –
N#Cc1c(C(F)(F)F)cc(-c2ccco2)nc1SCc1ccccn1 | 16.4 µM (active) | –
Cc1ccc(NC2=C(Cl)C(=O)N(C3CCCCC3)C2=O)cc1 | – | -2.36% (inactive)
CN1C(=S)N(c2cccnc2)C(=O)/C1=C\c1ccc(N(C)C)cc1 | 9.94 µM (active) | –
O=[N+]([O-])c1ccc(/C=C/C2=NN(c3ccccc3)C(c3ccco3)C2)o1 (configuration not stated) | 5.17 µM (active) | –
Cc1ccnc(NC(=S)NC(=O)/C=C/c2ccco2)c1 | 11.2 µM (active) | –
COc1ccc(/C=c2\s/c(=C/C(=O)c3ccc(C)cc3)[nH]c2=O)c(OC)c1 | 18.4 µM (active) | –
COc1c(-c2ccc(O)c(O)c2)oc2cc(O)cc(O)c2c1=O | 12.5 µM (active) | –
CCC[N+](C)(C)c1ccc(/C=C/c2ccncc2)cc1 | 18.4 µM (active) | –
O=C1c2ccccc2C(=O)c2cc(N3CCCCC3)ccc21 | 7.04 µM (active) | –
ClCC1NCC(c2ccccc2Cl)c2c1[nH]c1ccccc21 (configuration not stated) | – | -5.25% (inactive)
COc1ccc2c(C)cc(SCC(=O)N(C)C3CCS(=O)(=O)C3)nc2c1 (configuration not stated) | – | -25.5% (inactive)
CCSc1nnc(-c2sc3nnc(-c4ccccc4)c(-c4ccccc4)c3c2N)o1 | 4.11 µM (active) | –
CC(=O)c1sc2nc(-c3cccs3)cc(C(F)(F)F)c2c1N | 16.4 µM (active) | –
CCOC(=O)Cc1ccc(Nc2nc3cc(-c4sccc4C)sc3c(=O)n2C)cc1 | 3.96 µM (active) | –

Compound | Potency | activity, negative = inhibitor
CC(CC(=O)Nc1ccc2c(c1)c(=O)n(C)n2-c1ccccc1)c1ccccc1 (configuration not stated) | 2.23 µM (active) | –
C[n+]1ccc(/C=C/c2c[nH]c3ccccc23)cc1 | 6.51 µM (active) | –
COc1cc(Cl)c(C)cc1Nc1nc2ccccc2nc1NS(=O)(=O)c1ccccc1 | 1.46 µM (active) | –
CC(=O)c1cc(NC(=O)c2ccc(Cl)cc2)c(=O)oc1/C=C/N(C)C | 6.27 µM (active) | –
Cc1ccc2c(c1)Sc1c(ccc3ccccc13)N2 | 16.4 µM (active) | –
CCOC(=O)/C=c1\s/c(=C\c2c(OC)ccc3ccccc23)c(=O)n1CC(=O)NCC1CCCO1 (configuration not stated) | 4.61 µM (active) | –
N#C/C(=C\c1cccc(O)c1)c1nc2ccccc2o1 | 7.9 µM (active) | –
CCSc1nc2ccccc2n1C(=O)/C=C/c1ccc(OC)c(OC)c1 | 4.98 µM (active) | –
NC(=S)N/N=C/c1cccc(O)c1O | – | -9.52% (inactive)
CCOc1ncccc1C(=O)NCc1ccc(OC)cc1 | 8.86 µM (active) | –
C[C@@H]1O[C@@H](O[C@@H]2C(=O)c3c(O)cc(O)cc3O[C@H]2c2ccc(O)c(O)c2)[C@H](O)[C@H](O)[C@H]1O | – | 4.26% [at 36.9 µM] (inactive)
CCn1ncc(/C=N\NC(=O)c2csc3ccccc23)c1C | 2.5 µM (active) | –
CC(=O)c1cccc(NC(=O)/C=C/c2ccc([N+](=O)[O-])s2)c1 | 16.4 µM (active) | –
Cc1cccc(C)c1OCCNC(=O)C(=O)NCc1ccco1 | 2.8 µM (active) | –
CC(=O)N/N=C/c1cc(C(C)C)cc(/C=N/NC(C)=O)c1O | – | 1.76% (inactive)
COc1ccc(N/C=C/c2nc(SC)nnc2C)cc1 | 18.4 µM (active) | –
COc1ccccc1CNc1nc2ccc(C)cc2n2nnnc12 | 23.1 µM (active) | –
Cc1cc(N2CCCC2)ccc1/C=C1/C(=O)N(C)C(=S)N1C | – | 32.2% (inactive)
Fc1ccc2nc3[nH]c4ccccc4c3nc2c1 | 0.886 µM (active) | –
CC(=O)c1cccc(-c2ccnc3c2CC(C(=O)Nc2ccc(Cl)cc2)O3)c1 (configuration not stated) | 4.98 µM (active) | –
CCNC(=S)N/N=C(\C)c1ccc(N2CCOCC2)cc1 | – | -2.23% (inactive)
Cc1cc(N)cc(C)c1-c1c(Br)cc(N)cc1Br | 12.5 µM (active) | –
COc1ccc2oc(=N)c(C(=O)Nc3ccc(F)cc3)cc2c1 | 7.31 µM (active) | –
COc1cc(CCC(=O)Nc2nnc(C)s2)cc(OC)c1OC | 4.44 µM (active) | –
Cc1nc2c3cc(F)ccc3n(Cc3ccccc3F)c2s1 | 12.5 µM (active) | –

Compound | Potency | activity, negative = inhibitor
O=c1oc2c3c4c(cc2c(C(F)(F)F)c1CCN1CCOCC1)CCCN4CCC3 | 3.66 µM (active) | –
CC(=O)Nc1ccc(S(=O)(=O)N2CCSc3ccccc32)cc1 | 2.5 µM (active) | –
O=C(Nc1cc(Cl)ccc1-n1cncn1)c1ccc([N+](=O)[O-])s1 | 14 µM (active) | –
CC[n+]1c(C=C2C=C(C)OC(C)=C2)sc2ccccc21 | 4.61 µM (active) | –
Cc1ccc2nc(NS(=O)(=O)c3ccc(Cl)cc3)c(Nc3ccc(C(=O)O)cc3)nc2c1 | 14.6 µM (active) | –
Cc1[nH]c2ccccc2c1/C=C/c1cc[n+](C)cc1 | 6.27 µM (active) | –
Brc1ccc2c(c1)C(c1cccnc1)=NNC(c1cccs1)=N2 | 14 µM (active) | –
O=c1c2cc3ccccc3n2cnn1Cc1ccccc1F | 14 µM (active) | –
O=C(NCc1ccco1)c1cccc2c1C(=O)c1ccc(N3CCC(Cc4ccccc4)CC3)cc1S2(=O)=O | 20.6 µM (active) | –
N#C/C(=C\c1ccc(N2CCOCC2)o1)C(=O)NCCc1ccccc1 | – | 39.2% (inactive)
COc1ccccc1CCC(=O)Nc1ccc2c(c1)c(=O)n(C)n2Cc1ccc(F)cc1 | 15.8 µM (active) | –
COc1ccc(N=Cc2c(O)c3ccccc3n2C(C)=O)cc1 | 16.4 µM (active) | –
CCCSc1nnc(N2C(=O)C(O)=C(C(=O)c3ccco3)C2c2ccccc2F)s1 (configuration not stated) | – | 0.34% (inactive)
COc1cc(OC)c(/C=C/c2ccc3ccccc3[n+]2C)c(OC)c1 | 11.6 µM (active) | –
Cc1cc(C)c(N2C(=O)CC(Sc3ccccc3N)C2=O)c(C)c1 (configuration not stated) | 15.8 µM (active) | –
COc1cc(Nc2nc3ccccc3n3nnnc23)cc(OC)c1OC | 13 µM (active) | –
COc1ccc(-c2cc3ccccc3oc2=O)cc1NC(=S)NC(=O)c1ccc2c(c1)OCCO2 | 6.51 µM (active) | –
O=C(c1ccccc1F)n1c2c(c3ccccc31)CCCC2 | 11.2 µM (active) | –
CCOC(=O)c1ccc(NC(=O)CSc2nc(-c3cccs3)cc(C(F)(F)F)c2C#N)cc1 | 16.4 µM (active) | –
O=C(NCc1cccc(F)c1)c1cccc2c1C(=O)c1ccc(N3CCCC3)cc1S2(=O)=O | 17.7 µM (active) | –
CCc1cc[n+](-c2nc3ccccc3nc2[N-]S(=O)(=O)c2ccc(Br)s2)cc1 | 8.2 µM (active) | –
N#Cc1cc2ccccc2nc1SCC(=O)Nc1ccccc1N1CCOCC1 | – | -24.1% (inactive)
